Assay results reported in publication PMC7862700, “An all-to-all approach to the identification of sequence-specific readers for epigenetic DNA modifications on cytosine”.

What was measured:
Assay in all cases: DAPPL (digital affinity profiling via proximity ligation, sequencing); 10 mM Tris-HCl pH 7.5, 50 mM NaCl, 1 mM DTT, 4% glycerol, room temperature, 30 min; GST-TFs on glutathione beads, 16-mer random dsDNA library, 0.1% formaldehyde crosslink after washing; high values mean tight binding
FLI1 = target: T1, FLI1 (Homo sapiens, UniProt Q01543 1-452); conditions: protein: recombinant; tags: N-terminal GST; dsDNA, one strand shown
T1 sequence: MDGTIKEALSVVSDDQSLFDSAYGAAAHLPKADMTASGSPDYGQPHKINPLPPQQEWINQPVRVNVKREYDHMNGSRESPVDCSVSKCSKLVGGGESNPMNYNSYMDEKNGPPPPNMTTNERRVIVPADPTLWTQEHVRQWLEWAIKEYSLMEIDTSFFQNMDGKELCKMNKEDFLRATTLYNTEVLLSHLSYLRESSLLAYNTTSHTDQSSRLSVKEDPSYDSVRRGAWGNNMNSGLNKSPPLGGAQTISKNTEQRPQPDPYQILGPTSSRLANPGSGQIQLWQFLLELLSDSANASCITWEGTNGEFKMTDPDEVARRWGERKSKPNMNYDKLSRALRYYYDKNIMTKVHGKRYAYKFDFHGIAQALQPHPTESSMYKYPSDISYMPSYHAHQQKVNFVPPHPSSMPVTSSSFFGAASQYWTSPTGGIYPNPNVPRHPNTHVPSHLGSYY
Outline: (§1)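 Binding signal is given per hexamer as its read frequency for a factor divided by its frequency in the tag-only sample. GST-fused human transcription factors were expressed in yeast, captured on glutathione beads, barcoded with DNA and pooled with that sample, then incubated with 200 nmole of a 16-mer random double-stranded DNA library in Tris/NaCl/DTT/glycerol buffer for 30 min at room temperature. The pools were then washed, crosslinked, proximity-ligated, amplified by PCR and sequenced on an Illumina NextSeq500.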

ELK1 = target: T2, ELK1 (Homo sapiens, UniProt P19419 1-428); conditions: protein: recombinant; tags: N-terminal GST; dsDNA, one strand shown
T2 sequence: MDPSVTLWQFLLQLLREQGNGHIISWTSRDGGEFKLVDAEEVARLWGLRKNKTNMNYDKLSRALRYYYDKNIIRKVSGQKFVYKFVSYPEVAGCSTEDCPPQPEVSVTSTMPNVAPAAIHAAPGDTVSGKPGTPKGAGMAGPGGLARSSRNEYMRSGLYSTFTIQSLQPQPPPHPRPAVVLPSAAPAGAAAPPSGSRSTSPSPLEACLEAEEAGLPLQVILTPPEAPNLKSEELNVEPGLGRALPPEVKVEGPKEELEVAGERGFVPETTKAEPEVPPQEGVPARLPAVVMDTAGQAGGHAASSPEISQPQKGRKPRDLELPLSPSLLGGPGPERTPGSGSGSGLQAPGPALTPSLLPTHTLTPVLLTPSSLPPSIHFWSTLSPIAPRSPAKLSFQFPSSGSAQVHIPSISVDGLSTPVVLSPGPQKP
Outline: as §1

GABPA = target: T3, GABPA (Homo sapiens, UniProt Q06546 1-454); conditions: protein: recombinant; tags: N-terminal GST; dsDNA, one strand shown
T3 sequence: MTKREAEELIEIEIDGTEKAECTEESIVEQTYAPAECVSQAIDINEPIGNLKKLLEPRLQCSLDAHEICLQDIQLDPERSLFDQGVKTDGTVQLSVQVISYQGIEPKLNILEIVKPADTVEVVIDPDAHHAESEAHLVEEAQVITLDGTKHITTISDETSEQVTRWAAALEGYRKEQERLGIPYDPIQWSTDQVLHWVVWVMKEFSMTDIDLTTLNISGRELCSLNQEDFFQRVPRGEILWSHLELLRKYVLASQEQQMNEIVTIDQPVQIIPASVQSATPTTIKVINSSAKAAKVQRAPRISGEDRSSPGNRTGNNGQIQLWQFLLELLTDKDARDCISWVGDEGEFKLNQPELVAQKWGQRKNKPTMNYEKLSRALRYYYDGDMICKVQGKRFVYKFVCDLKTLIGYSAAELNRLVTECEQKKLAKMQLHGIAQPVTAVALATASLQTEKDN
Outline: as §1

ERG = target: T4, ERG (Homo sapiens, UniProt P11308 1-479); conditions: protein: recombinant; tags: N-terminal GST; dsDNA, one strand shown
T4 sequence: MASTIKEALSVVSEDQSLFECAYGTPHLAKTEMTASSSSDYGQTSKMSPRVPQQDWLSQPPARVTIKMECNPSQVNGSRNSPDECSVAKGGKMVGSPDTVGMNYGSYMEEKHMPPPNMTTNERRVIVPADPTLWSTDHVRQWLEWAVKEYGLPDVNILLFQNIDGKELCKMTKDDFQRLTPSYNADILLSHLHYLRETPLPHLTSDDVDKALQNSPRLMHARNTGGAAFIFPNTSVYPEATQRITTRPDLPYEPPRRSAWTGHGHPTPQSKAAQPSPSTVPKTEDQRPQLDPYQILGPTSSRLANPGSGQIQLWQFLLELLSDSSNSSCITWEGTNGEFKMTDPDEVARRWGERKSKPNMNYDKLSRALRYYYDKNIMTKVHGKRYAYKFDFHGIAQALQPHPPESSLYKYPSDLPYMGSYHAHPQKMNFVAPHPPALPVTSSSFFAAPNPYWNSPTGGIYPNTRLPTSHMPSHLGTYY
Outline: as §1

ELF1 = ELF1 (Homo sapiens, UniProt P32519 1-619); conditions: protein: recombinant; tags: N-terminal GST; dsDNA, one strand shown
Outline: as §1

EHF = target: T5, EHF (Homo sapiens, UniProt Q9NZC4 1-300); conditions: protein: recombinant; tags: N-terminal GST; dsDNA, one strand shown
T5 sequence: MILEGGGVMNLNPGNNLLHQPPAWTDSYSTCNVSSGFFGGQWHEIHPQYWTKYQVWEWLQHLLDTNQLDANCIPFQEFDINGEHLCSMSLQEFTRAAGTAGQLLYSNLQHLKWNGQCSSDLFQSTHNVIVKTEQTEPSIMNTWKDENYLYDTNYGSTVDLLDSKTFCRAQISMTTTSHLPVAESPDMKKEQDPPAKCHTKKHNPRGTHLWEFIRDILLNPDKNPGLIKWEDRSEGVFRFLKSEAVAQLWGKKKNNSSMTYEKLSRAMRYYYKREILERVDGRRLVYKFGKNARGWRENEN
Outline: as §1

SPI1 = SPI1 (Homo sapiens, UniProt P17947 1-270); conditions: protein: recombinant; tags: N-terminal GST; dsDNA, one strand shown
Outline: as §1

SPIB = SPIB (Homo sapiens, UniProt Q01892 1-262); conditions: protein: recombinant; tags: N-terminal GST; dsDNA, one strand shown
Outline: as §1

ELK3 = target: T6, ELK3 (Homo sapiens, UniProt P41970 1-407); conditions: protein: recombinant; tags: N-terminal GST; dsDNA, one strand shown
T6 sequence: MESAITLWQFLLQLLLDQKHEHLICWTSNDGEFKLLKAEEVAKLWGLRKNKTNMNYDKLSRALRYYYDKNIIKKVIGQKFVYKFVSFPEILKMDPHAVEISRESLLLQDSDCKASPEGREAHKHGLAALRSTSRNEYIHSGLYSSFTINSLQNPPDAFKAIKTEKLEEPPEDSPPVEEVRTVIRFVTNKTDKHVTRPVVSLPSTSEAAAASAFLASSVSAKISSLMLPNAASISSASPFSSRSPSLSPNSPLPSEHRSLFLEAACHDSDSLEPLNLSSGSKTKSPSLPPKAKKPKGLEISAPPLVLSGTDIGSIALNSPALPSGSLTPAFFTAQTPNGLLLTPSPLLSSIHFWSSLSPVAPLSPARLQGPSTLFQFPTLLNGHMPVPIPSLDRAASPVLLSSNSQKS
Outline: as §1

FEV = target: T7, FEV (Homo sapiens, UniProt Q99581 1-238); conditions: protein: recombinant; tags: N-terminal GST; dsDNA, one strand shown
T7 sequence: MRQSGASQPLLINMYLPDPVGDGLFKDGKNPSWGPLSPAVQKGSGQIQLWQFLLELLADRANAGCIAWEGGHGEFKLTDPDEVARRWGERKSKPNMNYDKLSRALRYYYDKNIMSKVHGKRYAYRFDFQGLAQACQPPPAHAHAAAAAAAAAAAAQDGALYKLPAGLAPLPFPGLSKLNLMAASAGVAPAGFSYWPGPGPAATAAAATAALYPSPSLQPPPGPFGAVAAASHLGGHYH
Outline: as §1

ETV5 = ETV5 (Homo sapiens, UniProt P41161 1-510); conditions: protein: recombinant; tags: N-terminal GST; dsDNA, one strand shown
Outline: as §1

HSF1 = HSF1 (Homo sapiens, UniProt Q00613 1-529); conditions: protein: recombinant; tags: N-terminal GST; chain copies: 3; dsDNA, one strand shown
Outline: as §1

SPIC = target: T8, SPIC (Homo sapiens, UniProt Q8N5J4 1-248); conditions: protein: recombinant; tags: N-terminal GST; dsDNA, one strand shown
T8 sequence: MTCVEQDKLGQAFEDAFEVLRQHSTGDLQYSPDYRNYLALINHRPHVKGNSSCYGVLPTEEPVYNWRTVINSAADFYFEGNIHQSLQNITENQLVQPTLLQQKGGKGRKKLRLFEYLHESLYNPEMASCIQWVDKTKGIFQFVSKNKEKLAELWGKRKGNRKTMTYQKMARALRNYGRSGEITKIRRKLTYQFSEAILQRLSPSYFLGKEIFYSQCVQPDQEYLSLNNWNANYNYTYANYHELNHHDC
Outline: as §1

ELF4 = ELF4 (Homo sapiens, UniProt Q99607 1-663); conditions: protein: recombinant; tags: N-terminal GST; dsDNA, one strand shown
Outline: as §1

ELK4 = target: T9, ELK4 (Homo sapiens, UniProt P28324-2 1-405); conditions: protein: recombinant; tags: N-terminal GST; dsDNA, one strand shown
T9 sequence: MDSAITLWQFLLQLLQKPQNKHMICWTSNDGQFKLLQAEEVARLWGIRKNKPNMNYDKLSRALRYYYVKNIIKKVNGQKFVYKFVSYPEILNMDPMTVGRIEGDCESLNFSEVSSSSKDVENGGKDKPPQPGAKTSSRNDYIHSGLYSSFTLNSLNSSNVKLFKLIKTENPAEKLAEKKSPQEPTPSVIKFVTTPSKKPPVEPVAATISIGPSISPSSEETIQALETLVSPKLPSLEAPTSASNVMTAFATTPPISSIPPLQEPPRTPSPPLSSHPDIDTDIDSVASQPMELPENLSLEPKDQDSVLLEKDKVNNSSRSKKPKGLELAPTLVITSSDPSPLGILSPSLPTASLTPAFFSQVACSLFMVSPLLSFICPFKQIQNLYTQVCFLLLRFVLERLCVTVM
Outline: as §1

ETV2 = target: T10, ETV2 (Homo sapiens, UniProt O00321 1-342); conditions: protein: recombinant; tags: N-terminal GST; dsDNA, one strand shown
T10 sequence: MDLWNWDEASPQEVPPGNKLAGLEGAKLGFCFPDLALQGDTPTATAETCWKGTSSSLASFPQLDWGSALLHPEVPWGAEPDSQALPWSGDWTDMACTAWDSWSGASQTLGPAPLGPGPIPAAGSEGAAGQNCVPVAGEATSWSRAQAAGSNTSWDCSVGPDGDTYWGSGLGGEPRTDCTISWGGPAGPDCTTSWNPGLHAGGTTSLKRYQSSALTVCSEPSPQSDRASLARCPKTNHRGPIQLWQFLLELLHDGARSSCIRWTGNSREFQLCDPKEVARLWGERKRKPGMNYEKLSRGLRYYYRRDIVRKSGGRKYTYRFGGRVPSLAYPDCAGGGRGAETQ
Outline: as §1

ELF3 = target: T11, ELF3 (Homo sapiens, UniProt P78545 1-371); conditions: protein: recombinant; tags: N-terminal GST; dsDNA, one strand shown
T11 sequence: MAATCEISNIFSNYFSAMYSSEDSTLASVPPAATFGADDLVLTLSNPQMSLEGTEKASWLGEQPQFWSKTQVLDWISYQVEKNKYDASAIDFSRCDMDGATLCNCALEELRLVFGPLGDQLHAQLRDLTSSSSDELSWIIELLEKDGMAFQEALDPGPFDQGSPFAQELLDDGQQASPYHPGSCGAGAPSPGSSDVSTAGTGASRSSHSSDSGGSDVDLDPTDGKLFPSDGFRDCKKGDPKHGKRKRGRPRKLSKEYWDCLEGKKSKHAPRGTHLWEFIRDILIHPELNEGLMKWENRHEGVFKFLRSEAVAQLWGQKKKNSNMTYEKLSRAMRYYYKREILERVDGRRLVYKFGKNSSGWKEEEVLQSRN
Outline: as §1

CRX = CRX (Homo sapiens, UniProt O43186 1-299); conditions: protein: recombinant; tags: N-terminal GST; dsDNA, one strand shown
Outline: as §1

ETV1 = ETV1 (Homo sapiens, UniProt P50549 1-477); conditions: protein: recombinant; tags: N-terminal GST; dsDNA, one strand shown
Outline: as §1

ELF1, sequence (P32519 whole entry): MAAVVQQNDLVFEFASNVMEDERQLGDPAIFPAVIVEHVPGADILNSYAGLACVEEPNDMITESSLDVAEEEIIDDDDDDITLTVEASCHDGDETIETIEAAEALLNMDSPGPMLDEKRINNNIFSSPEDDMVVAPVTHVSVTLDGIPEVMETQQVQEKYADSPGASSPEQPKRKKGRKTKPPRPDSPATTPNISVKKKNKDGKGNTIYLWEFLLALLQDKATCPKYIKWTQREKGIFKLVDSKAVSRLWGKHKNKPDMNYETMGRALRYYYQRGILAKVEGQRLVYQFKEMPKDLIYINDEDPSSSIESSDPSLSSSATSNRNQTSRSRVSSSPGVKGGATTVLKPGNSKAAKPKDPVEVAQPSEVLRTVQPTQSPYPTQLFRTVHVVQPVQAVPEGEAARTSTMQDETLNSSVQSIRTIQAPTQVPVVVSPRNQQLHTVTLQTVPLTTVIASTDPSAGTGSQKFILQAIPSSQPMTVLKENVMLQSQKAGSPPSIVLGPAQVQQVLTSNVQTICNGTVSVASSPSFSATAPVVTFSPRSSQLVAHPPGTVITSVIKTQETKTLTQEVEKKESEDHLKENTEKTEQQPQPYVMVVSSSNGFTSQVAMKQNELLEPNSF
SPIB, sequence (Q01892 whole entry): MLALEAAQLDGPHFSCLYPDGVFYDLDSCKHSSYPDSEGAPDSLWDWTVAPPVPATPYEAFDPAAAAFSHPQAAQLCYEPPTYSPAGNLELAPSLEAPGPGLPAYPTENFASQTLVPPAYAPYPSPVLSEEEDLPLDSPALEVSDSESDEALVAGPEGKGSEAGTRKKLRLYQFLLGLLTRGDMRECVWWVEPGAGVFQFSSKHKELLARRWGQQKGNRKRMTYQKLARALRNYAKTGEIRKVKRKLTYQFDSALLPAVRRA
ELF4, sequence (Q99607 whole entry): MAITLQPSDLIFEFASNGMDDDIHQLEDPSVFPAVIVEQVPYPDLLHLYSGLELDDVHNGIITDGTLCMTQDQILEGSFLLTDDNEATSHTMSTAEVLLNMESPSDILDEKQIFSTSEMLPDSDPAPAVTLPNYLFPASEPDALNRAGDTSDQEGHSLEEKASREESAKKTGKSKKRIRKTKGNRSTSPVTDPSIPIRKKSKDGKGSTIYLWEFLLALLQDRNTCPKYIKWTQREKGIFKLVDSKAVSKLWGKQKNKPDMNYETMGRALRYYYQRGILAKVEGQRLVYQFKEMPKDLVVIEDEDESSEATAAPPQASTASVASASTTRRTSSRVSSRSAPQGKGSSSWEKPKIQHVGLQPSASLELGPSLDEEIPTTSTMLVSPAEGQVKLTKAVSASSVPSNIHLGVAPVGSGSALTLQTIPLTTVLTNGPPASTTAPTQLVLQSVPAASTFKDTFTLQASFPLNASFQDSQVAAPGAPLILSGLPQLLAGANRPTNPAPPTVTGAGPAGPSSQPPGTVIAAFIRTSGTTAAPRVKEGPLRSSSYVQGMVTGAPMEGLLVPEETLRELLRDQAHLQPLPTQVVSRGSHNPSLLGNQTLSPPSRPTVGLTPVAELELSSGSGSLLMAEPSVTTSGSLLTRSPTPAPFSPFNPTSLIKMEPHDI
CRX, sequence (O43186 whole entry): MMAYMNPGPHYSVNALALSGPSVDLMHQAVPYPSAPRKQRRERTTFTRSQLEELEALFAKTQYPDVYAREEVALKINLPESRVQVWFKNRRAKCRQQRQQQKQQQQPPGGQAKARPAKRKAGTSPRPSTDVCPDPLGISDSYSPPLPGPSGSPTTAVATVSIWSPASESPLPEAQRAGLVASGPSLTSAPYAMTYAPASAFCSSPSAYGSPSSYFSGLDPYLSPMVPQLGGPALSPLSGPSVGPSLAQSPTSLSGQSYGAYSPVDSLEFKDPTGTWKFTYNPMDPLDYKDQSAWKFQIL
HSF1, sequence (Q00613 whole entry): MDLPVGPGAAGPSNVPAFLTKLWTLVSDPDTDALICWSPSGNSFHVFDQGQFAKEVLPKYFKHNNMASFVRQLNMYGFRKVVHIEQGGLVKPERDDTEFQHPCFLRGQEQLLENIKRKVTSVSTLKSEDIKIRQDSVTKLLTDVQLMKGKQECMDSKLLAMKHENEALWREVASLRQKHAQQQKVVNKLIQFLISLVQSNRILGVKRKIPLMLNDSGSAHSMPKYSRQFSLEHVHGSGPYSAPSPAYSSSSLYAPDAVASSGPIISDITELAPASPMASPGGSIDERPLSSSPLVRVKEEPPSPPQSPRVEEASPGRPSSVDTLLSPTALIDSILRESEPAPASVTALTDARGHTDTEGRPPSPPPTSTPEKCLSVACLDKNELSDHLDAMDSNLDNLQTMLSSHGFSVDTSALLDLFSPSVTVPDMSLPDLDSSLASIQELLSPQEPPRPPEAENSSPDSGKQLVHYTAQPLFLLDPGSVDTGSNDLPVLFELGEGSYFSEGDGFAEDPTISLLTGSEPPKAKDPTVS
ETV1, sequence (P50549 whole entry): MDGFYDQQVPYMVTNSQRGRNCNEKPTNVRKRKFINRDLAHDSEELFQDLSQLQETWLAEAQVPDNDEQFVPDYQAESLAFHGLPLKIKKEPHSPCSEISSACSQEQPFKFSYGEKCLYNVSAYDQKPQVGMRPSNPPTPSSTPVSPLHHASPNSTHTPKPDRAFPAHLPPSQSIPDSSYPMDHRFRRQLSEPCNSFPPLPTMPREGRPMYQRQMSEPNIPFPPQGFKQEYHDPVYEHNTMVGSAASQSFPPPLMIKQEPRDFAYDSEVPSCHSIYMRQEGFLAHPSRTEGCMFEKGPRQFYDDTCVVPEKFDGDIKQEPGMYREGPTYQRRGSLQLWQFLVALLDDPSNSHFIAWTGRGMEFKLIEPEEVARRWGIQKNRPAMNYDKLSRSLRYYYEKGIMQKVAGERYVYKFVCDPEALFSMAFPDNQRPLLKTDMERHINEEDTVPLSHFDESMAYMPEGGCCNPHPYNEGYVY
ETV5, sequence (P41161 whole entry): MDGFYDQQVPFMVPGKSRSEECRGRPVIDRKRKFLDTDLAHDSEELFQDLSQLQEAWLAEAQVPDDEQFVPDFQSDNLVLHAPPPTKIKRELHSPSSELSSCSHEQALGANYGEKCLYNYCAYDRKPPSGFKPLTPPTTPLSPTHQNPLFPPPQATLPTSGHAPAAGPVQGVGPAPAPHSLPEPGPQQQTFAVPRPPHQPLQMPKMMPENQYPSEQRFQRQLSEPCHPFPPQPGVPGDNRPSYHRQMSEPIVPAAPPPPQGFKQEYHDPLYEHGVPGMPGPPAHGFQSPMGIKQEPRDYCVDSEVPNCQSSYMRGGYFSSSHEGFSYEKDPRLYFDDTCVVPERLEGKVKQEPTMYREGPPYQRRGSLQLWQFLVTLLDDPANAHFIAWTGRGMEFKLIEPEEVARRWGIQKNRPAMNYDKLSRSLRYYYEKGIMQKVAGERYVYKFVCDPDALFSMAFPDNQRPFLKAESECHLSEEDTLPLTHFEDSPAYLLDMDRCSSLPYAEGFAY

## AACTCA
FLI1
  binding signal: 1.35 fold enrichment (6-mer frequency, TF over GST control)
ELK1
  binding signal: 1.27 fold enrichment (6-mer frequency, TF over GST control)
GABPA
  binding signal: 1.25 fold enrichment (6-mer frequency, TF over GST control)
ERG
  binding signal: 1.12 fold enrichment (6-mer frequency, TF over GST control)
ELF1
  binding signal: 1.23 fold enrichment (6-mer frequency, TF over GST control)
EHF
  binding signal: 1.18 fold enrichment (6-mer frequency, TF over GST control)
SPI1
  binding signal: 1.25 fold enrichment (6-mer frequency, TF over GST control)
SPIB
  binding signal: 1.23 fold enrichment (6-mer frequency, TF over GST control)
ELK3
  binding signal: 1.36 fold enrichment (6-mer frequency, TF over GST control)
FEV
  binding signal: 1.26 fold enrichment (6-mer frequency, TF over GST control)
ETV5
  binding signal: 1.25 fold enrichment (6-mer frequency, TF over GST control)
HSF1
  binding signal: 1.14 fold enrichment (6-mer frequency, TF over GST control)
SPIC
  binding signal: 1.2 fold enrichment (6-mer frequency, TF over GST control)
ELF4
  binding signal: 1.27 fold enrichment (6-mer frequency, TF over GST control)
ELK4
  binding signal: 1.21 fold enrichment (6-mer frequency, TF over GST control)
ETV2
  binding signal: 1.22 fold enrichment (6-mer frequency, TF over GST control)
ELF3
  binding signal: 1.15 fold enrichment (6-mer frequency, TF over GST control)
CRX
  binding signal: 1.12 fold enrichment (6-mer frequency, TF over GST control)
ETV1
  binding signal: 1.24 fold enrichment (6-mer frequency, TF over GST control)
